Measurements as given in PubChem BioAssay (NCATS).
Records with an inconclusive call do not appear. Activity calls are given as the source filed them. The call rests on the fitted dose curve; in most records, active means well fitted inhibition curve with a large enough effect; inconclusive means small, poorly fitted or top-dose-only effect; inactive means flat fitted curve, though single readings scatter.

test system: HEK293T; assay: qHTS assay to identify novel small-molecules to repurpose for Merkel cell carcinoma treatment (AID 1296009); settings: MCC and control cell lines, CellTiter-Glo viability, 72 h; series mostly up to 44.8 µM; further: nearly all actives have a fitted effect of over 60% in size
Procedure, shortened: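 qHTS format: cells treated with library compounds in DMSO across 8 (NPC) or 11 (MIPE) concentrations. Readout after 72 hr at 37 degree celsius was CellTiter-Glo luminescence.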

| SMILES | outcome |
| --- | --- |
| O=C(O[C@H]1[C@@H]2C[C@@H]3OC[C@@](O)([C@H]2[C@H](O[C@@H]2O[C@H](CO)[C@@H](O)[C@H](O)[C@H]2O)O3)[C@@H]1O)c1ccccc1 | inactive [at 17.4 µM] |
| C[C@H]1C[C@H]2[C@@H]3CCC4=CC(=O)C=C[C@]4(C)[C@@]3(F)[C@@H](O)C[C@]2(C)[C@@]1(O)C(=O)COP(=O)(O)O | inactive |
| CCOC(=O)c1ccc(N(C)c2csc(-c3ccccc3)n2)cc1 | inactive |
| C[C@@H]1C[C@H](O[C@@H]2O[C@H](CO[C@@H]3OC[C@](O)(CO)[C@H]3O)[C@@H](O)[C@H](O)[C@H]2O)CC(C)(C)[C@H]1/C=C/[C@@H](C)O | inactive [at 17.4 µM] |
| Oc1ccc([C@H]2COc3cc(O)ccc3C2)cc1 | inactive |
| CC(C)(C)c1cc(CN2CCN(CC(O)c3ccc(Cl)cc3)CC2)cc(C(C)(C)C)c1O (stereo not given) | inactive |
| COc1cc(C2c3cc(O)c(OC)cc3CC(CO)C2CO)ccc1O (stereo not given) | inactive |
| O=C1Nc2ccc(O)cc2O[C@H]1O[C@@H]1O[C@H](CO)[C@@H](O)[C@H](O)[C@H]1O | inactive |
| Clc1ccc2c(c1)C1=NCCN1c1c(-c3noc(C4CC4)n3)ncn1-2 | inactive |
| C=C[C@H]1[C@H](O[C@@H]2O[C@H](CO)[C@@H](O)[C@H](O)[C@H]2O)OC=C(C(=O)OC)[C@H]1C[C@@H]1N[C@H](C(=O)O)Cc2c1[nH]c1ccccc21 | inactive [at 17.4 µM] |
